Rows were chosen to be rich in hits. Some 3.8% of all compounds tested hit in one or more screens of this group.
A549 viability – Nrf2 qHTS screen for inhibitors: counterscreen for cytotoxicity. A549 ARE-Fluc cells, CellTiter-Fluor viability, 18-24 h. Potency, µM (top dose mostly 46 µM), without a hit: top-dose activity change, negative = cytotoxicity, most hits filed as inhibitors. 390,000 tested, 0.16% active. AID 504648, 2011; further: on the % scale 0 is the no-effect control and ±100 the full control effect
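A549 ARE_Fluc cells in 5% FBS OPTI-MEM were exposed to compounds in concentration-response for 18-24 h at 37 deg C. Viability was read by CellTiter-Fluor fluorescence (Ex 405/Em 525) after 30 min, before the luciferase read.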
HepG2 viability – qHTS for Inhibitors of TGF-b: Cytotox Counterscreen | HepG2 CAGA-GFP viability, ATP luminescence, 18 h | Potency, µM (titrated, usually from 46.1 µM), without a hit: top-dose activity change, negative = cytotoxicity, actives largely listed as cytotoxic | 410,000 tested, 0.76% active | AID 588856, 2011
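CellTiter-Glo luminescence gave cytotoxicity after 18 hours at 37 degrees C. The cells were HepG2 CAGA-GFP in 1% FBS DMEM, stimulated with 500 pg/mL TGF-beta after compound addition. %Activity was normalised to no-cell wells (complete cell-killing) and DMSO (no toxicity), and curves were fitted and classified.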
TGFb SMAD3 inh – qHTS for Inhibitors of TGF-b; HepG2 CAGA-GFP TGF-b/SMAD3 reporter, GFP fluorescence, 18 h; TGF-beta stimulated, 500 pg/mL final; Potency, µM (top dose mostly 46.1 µM), for inactives: top-dose activity, negative = inhibition, usual class: inhibitors; 410,000 tested, 1.2% active; further: on the % scale 0 is the no-effect control and ±100 the full control effect; nearly all actives have a fitted effect of over 65% in size
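First, reporter cells (HEPG2 CAGA-GFP) rested 2 h at 37 degrees C. Next, compounds were pinned in and TGF-beta added to 500 pg/mL final. After 18 h, GFP was imaged per cell and summed per well.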
Nrf2 block – Nrf2 qHTS screen for inhibitors; A549 ARE-Fluc reporter, luciferase luminescence, 18-24 h; Potency, µM (highest dose often 46 µM), without a hit: at the top dose activity change, negative = inhibition, usual class: inhibitors; AID 504444, 2011; 360,000 tested, 2.1% active; further: on the % scale 0 is the no-effect control and ±100 the full control effect; nearly all actives have a fitted effect of over 60% in size
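Two sequential reads on A549 ARE_Fluc cells exposed to compound for 18-24 h: a CellTiter-Fluor fluorescence read for viability, then a luciferase luminescence read for Nrf2/ARE activity.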
ATXN viability – Viability Counterscreen for Primary qHTS for Inhibitors of ATXN expression; Potency, µM (top dose mostly 56.7 µM), usual class: cytotoxic; S2 cells (HEK-293 line with an ATXN2-luciferase reporter) viability, CellTiter-Fluor protease fluorescence, 24 h; AID 651635, 2014; 400,000 tested, 0.49% active; further: nearly all actives have a fitted effect of over 40% in size
ATXN2 expr inh – Primary qHTS for Inhibitors of ATXN expression; Potency, µM (titrated, usually from 57 µM), without a hit: at the highest dose activity change, negative = inhibition, hits mostly inhibitors; HEK-293 ATXN2-luciferase reporter, luminescence, 24 h; 360,000 tested, 0.72% active; AID 1745845, 2022; further: on the % scale 0 is the no-effect control and ±100 the full control effect; nearly all actives have a fitted effect of over 55% in size
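ATXN2-luciferase reporter cells (luciferase flanked by upstream and downstream ATXN2 gene portions) were treated 24 h at 37 °C with compounds at up to 57 uM. SteadyGlo luminescence gave expression; GF-AFC fluorescence gave viability.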
The depositor's hits bear a star; [ ] = remark or other dose. The call rests on the fitted dose curve; in most records, active means well fitted curve in the direction sought with a large enough effect; inconclusive means small, poorly fitted or top-dose-only effect, or another doubt; inactive means no such curve, though single readings can be large; an effect the other way counts as inactive or inconclusive. Potency means the concentration at half of the fitted maximal effect.

For Cn1c(=O)c2[nH]c(C3CCCC3)nc2n(C)c1=O the results were A549 viability -9%, HepG2 viability -2%, TGFb SMAD3 inh 9%, Nrf2 block 6.5µM*, ATXN viability inactive and ATXN2 expr inh -6%.
`COc1ccc(N2C(=O)C(CC(=O)Nc3ccccc3)N(CCC3=CCCCC3)C2=O)cc1` (centres undefined) gave A549 viability -24%, HepG2 viability 2%, TGFb SMAD3 inh 1%, Nrf2 block -19%, ATXN viability inactive and ATXN2 expr inh 6%.
For Cc1ccc(C(=O)Oc2ccc(/C=C3\C(=N)N4N=C(N5CCOCC5)SC4=NC3=O)cc2)cc1 the results were A549 viability 5%, HepG2 viability -16%, TGFb SMAD3 inh -12%, Nrf2 block 7.3µM*, ATXN viability inactive and ATXN2 expr inh 5%.
O=C(O)c1ccc(NC2=C(Cl)C(=O)c3ccccc3C2=O)cc1 was read as A549 viability -11%, HepG2 viability -23%, TGFb SMAD3 inh inconclusive, Nrf2 block 1%, ATXN viability 10µM* and ATXN2 expr inh 4.5µM*.
`CCCCCCCCCCOCC(O)CN` (centres undefined) gave ATXN viability 40µM* and ATXN2 expr inh 40µM*.
`COc1ccccc1OCC(=O)/C=C1/N(C)c2ccccc2C1(C)C` gave A549 viability -8%, HepG2 viability -2%, TGFb SMAD3 inh -1%, Nrf2 block inconclusive, ATXN viability inactive and ATXN2 expr inh -19%.
`O=C(COC(=O)c1cc([N+](=O)[O-])ccc1Cl)NC1CCCC1` gave A549 viability 0%, HepG2 viability 5%, TGFb SMAD3 inh -1%, Nrf2 block -12%, ATXN viability inactive and ATXN2 expr inh 0%.
For CC(C)CN(C(=O)COC(=O)C12CC3CC(CC(C3)C1)C2)c1c(N)n(Cc2ccccc2)c(=O)[nH]c1=O the results were A549 viability inconclusive, HepG2 viability 3%, TGFb SMAD3 inh 3%, Nrf2 block 26µM*, ATXN viability 22µM* and ATXN2 expr inh 14µM*.
For COc1ccc(Br)cc1C(=O)NC(=S)Nc1ccc(CN2CCOCC2)cc1 the results were A549 viability 1%, HepG2 viability -17%, TGFb SMAD3 inh -8%, Nrf2 block -15%, ATXN viability inactive and ATXN2 expr inh 25µM*.
For Cc1ccc(C(=O)NCc2ccco2)cc1S(=O)(=O)N1CCCCC1 the results were A549 viability 5%, HepG2 viability -5%, TGFb SMAD3 inh -12%, Nrf2 block -8%, ATXN viability inactive and ATXN2 expr inh -6%.
`Cc1ccc(C)c(S(=O)(=O)NCc2ccc(C(=O)N3CCC(Cc4ccccc4)CC3)cc2)c1` gave A549 viability -11%[1.84 µM], HepG2 viability -26%, TGFb SMAD3 inh inconclusive, Nrf2 block 16µM*, ATXN viability inconclusive and ATXN2 expr inh -29%.
Screening Cc1c(C(=O)OCc2ccccc2)[nH]c2c1C(=O)CC(c1ccco1)C2 (centres undefined) returned A549 viability -27%, HepG2 viability -44%, TGFb SMAD3 inh 2.5µM*, Nrf2 block -14%, ATXN viability inconclusive and ATXN2 expr inh -13%.
`C/C(CC(=O)NCc1ccco1)=N\NC(=O)COc1ccc(C)cc1` gave A549 viability 6%, HepG2 viability -2%, TGFb SMAD3 inh 5%, Nrf2 block 4%, ATXN viability inactive and ATXN2 expr inh -8%.
O=c1cc(-c2ccccc2Cl)oc2c(NS(=O)(=O)c3cc(Cl)cc(Cl)c3O)ccc(O)c12 was read as A549 viability -19%, HepG2 viability 10µM*, TGFb SMAD3 inh 6.3µM*, Nrf2 block inconclusive, ATXN viability 32µM* and ATXN2 expr inh inconclusive.

Screens (PubChem)
